In all, about 62,000 compounds went through this assay and about 95 (0.2%) were called active.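 Rule for the calls: active = inhibition above 20% in each of the two mixture wells holding the compound; inactive = inhibition of 20% or less in either well.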 The entries come from a sample that favours actives as a whole.
These compounds were tested against Cathepsin G (Homo sapiens) (UniProt P08311) (assay: human cathepsin G inhibitors, primary screen, biochemical, pooled compound mixtures, AMC fluorescence (AID 581;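 note: 0% = enzyme control without mixture and 100% = blank lacking enzyme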)). Conditions: purified enzyme, AMC-tetrapeptide fluorescence, stronger effect = higher value, screened at 5 µM (by protocol).
Sequence of Cathepsin G (Homo sapiens) (P08311 21-244 limits assumed): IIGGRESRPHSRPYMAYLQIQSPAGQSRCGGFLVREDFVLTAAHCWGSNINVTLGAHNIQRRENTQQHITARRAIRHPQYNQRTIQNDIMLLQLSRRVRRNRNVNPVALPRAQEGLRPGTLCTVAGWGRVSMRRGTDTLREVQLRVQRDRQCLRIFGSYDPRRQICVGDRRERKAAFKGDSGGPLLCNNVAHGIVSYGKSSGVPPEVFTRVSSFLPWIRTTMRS

inhibition, inactive:
CC(=O)N1C(=O)C2(Nc3ccccc3N2)c2ccccc21 -1.99%, CCOC(=O)CSc1nnc(-c2ccncc2)o1 7.88%, Cn1cccc1Cc1nnc(SCC(=O)NCc2ccc3c(c2)OCO3)n1CCc1ccccc1 10.5%, O=c1ccn(Cc2ccccc2Cl)cc1 -1.12%, COc1cccc(C2/C(=C(/O)c3ccncc3)C(=O)C(=O)N2CCCN(C)C)c1 (centres undefined) 6.68%, CCc1nc(Nc2ccc3nccnc3c2)c2oc3ccccc3c2n1 -2.89%, O=C1CCC(C(=O)Nc2ccc(OC(F)F)cc2)N1 (centres undefined) 1.46%, O=C(c1cnn2ccccc12)N1CCc2ccccc21 10.9%, COc1ccccc1N1CC(O)=C(c2nc3ccccc3s2)C1=N -0.35%, CCC(C)Sc1nc(C)nc2c1c(=O)n(C)c(=O)n2C (centres undefined) 8.64%, COc1cccc(N(C(=O)c2ccn[nH]2)C2(C(=O)Nc3c(C)cccc3C)CCCCC2)c1 8.21%, O=C1CCc2cc(S(=O)(=O)N3CCC(C(=O)NCc4ccccc4Cl)CC3)ccc2N1 11%, COc1ccc(OC)c(C(=O)c2coc3ccc(OC)cc23)c1 -10.9%, COc1ccc(C2C(C#N)=C(N)Oc3cc(N)ccc32)cc1OC (centres undefined) -2.81%, Cc1cc(C(=O)Nc2c(C)n(C)n(-c3ccccc3)c2=O)cs1 8.47%, CCCOc1ccc(N2CC(C(=O)Nc3ccccn3)CC2=O)cc1 (centres undefined) 1.22%, Cc1ccc(S(=O)(=O)N(C)CC(=O)NC2CCCC2)cc1 1.06%, O=C1Nc2c(Br)cc(Br)cc2C1(O)N1CCOCC1 (centres undefined) 1.49%, CN(C(=O)c1ccccn1)c1nnc(-c2ccccn2)s1 10.6%, CCCN1CCN(C(=O)Cn2ncc3ccccc32)CC1 -11.9%, Cc1cccc(NC(=O)COc2ccc(Br)cc2C)n1 2.75%, COC(=O)c1ccc(OC(=O)c2nn(C)cc2Cl)c(OC)c1 1.08%, O=C(O)CSC(NC(=O)c1cccnc1)(C(F)(F)F)C(F)(F)F 4.23%, COc1ccc2c(c1)CCc1c(C(=O)N3CCCC3)noc1-2 18.8%, CCOC(=O)c1ccc(NC(=O)CSc2ncccn2)cc1 -1.62%, Cn1c(-c2ccc(C(=O)c3ccccc3)s2)nc2ccccc21 2.31%, CC(=O)N(CC1CCCO1)C1(C(=O)NC2CCCC2)CCCCC1 (centres undefined) 10.3%, O=C1CC(c2ccccc2)CC(O)=C1C=NCCN1CCOCC1 (centres undefined) 14.8%, CCCCNC(=O)CSc1nccn1Cc1ccccc1 -4.63%, COc1cccc2cc(C(C)N(CCCN3CCOCC3)C(=O)Nc3ccc(Cl)cc3)oc12 (centres undefined) 1.68%, CCCN1Cc2cccc(C(=O)NCc3ccccc3)c2C1=O -0.625%, Cc1occc1C(=O)Nc1nnc(-c2ccncc2)s1 39.2%, O=C(CSc1nnc(-c2ccco2)n1CC1CCCO1)c1ccccc1 (centres undefined) 10.9%, O=C(c1cc(-c2cccc(O)c2)on1)N1CCc2ccccc2C1 5.56%, COc1ccc2occ(C(=O)c3ccc(N=C(C)N(C)C)cc3)c2c1 -7.35%, COc1ccc(OCCCON2C(=O)c3ccccc3C2=O)cc1 -4.08%, CNC(=O)n1ccc(C(=O)N2CCCCC2)n1 11%, CN(c1ccc(C(=O)NCCC2=CCCCC2)cc1)S(C)(=O)=O 1.87%, CCOC(=O)c1c(NC(=O)CSc2nnc(Cc3csc(N)n3)n2C)sc(C)c1C -4.19%, c1cc(-n2cnnn2)ccc1NC1=NCCC1 -2.07%, CC1C=CCC2C(=O)N(c3cccc(C(=O)N4CCCCCC4)c3)C(=O)C12 (centres undefined) 9.22%, Cn1c(CC(=O)Nc2ccccc2)nnc1SCC(=O)c1ccccc1 -0.18%, COc1ccc2nc(NC(=O)c3ccc(Br)s3)sc2c1 10.8%, CSc1ccc(S(=O)(=O)Nc2cccc(F)c2)cc1 -1.91%, COCCNc1nc(-n2nc(C)cc2C)nc2sc3c(c12)CCCC3 -7.79%, Cc1cc(C)nc(N2C(=O)CC(Cc3ccccc3)C2=O)n1 (centres undefined) -4.68%, COc1ccccc1C(=O)n1nc(-c2ccccc2)nc1N 7.93%, O=C(CN1CCOCC1)N1CCCc2c1c(=O)oc1ccc(OCc3ccccc3)cc21 -5.32%, Cc1cc(N=CC2=C(O)CCCC2=O)no1 14.9%, CCSC1=C(C#N)C(=O)n2c1cc1c2CCCC1 0.675%, CCN(CCCNC(=O)C1CCN(S(=O)(=O)c2cnc[nH]2)CC1)c1ccccc1 14.4%, COc1ccc(CC(=O)n2nc(-c3cccnc3)nc2N)cc1 14.7%, CCOc1c(N2CCCCC2)c(=O)c1=O -3.4%, CC1(C)CC(=O)c2cc(OCC(=O)NCC3CCCO3)ccc2O1 (centres undefined) 4.79%, C/C(N)=C(\C#N)C(=O)NCCc1ccccn1 2.5%, Cc1ccc(-n2c(N)c(C(=O)N3CCOCC3)sc2=S)c(C)c1 11.4%, O=C(O)C1CC=C(Cl)CC1C(=O)NCc1ccccc1 (centres undefined) 12.7%, Cn1c(=O)c2c(n(Cc3ccccc3)c1=O)NC(=O)C2CC(=O)N1CCc2ccccc2C1 (centres undefined) 4.22%, Cc1cc(NC(=O)CN2CCC(O)(c3cccc(F)c3)CC2)no1 5.96%, O=C(CCN1C(=O)C2C3C=CC(C3)C2C1=O)Nc1ccccc1F (centres undefined) 6.93%, COC(=O)c1ccccc1NC(=O)C1CCN(S(=O)(=O)c2cc(OC)ccc2OC)CC1 2.31%, COC(=O)c1cc(NC(=O)CN2CCC(C(N)=O)(N3CCCCC3)CC2)cc(C(=O)OC)c1 -6.63%, O=C(O)CN(Cc1ccco1)S(=O)(=O)c1ccc(F)cc1 6.5%, O=C(COc1ccccc1Cl)Nn1cnnc1 3.79%, COCCCN1C(=O)c2ccc(C(=O)Nc3ccc(OC)cc3OC)cc2C1=O -4.08%, COc1ccc(N(Cc2cc3cc(OC)ccc3[nH]c2=O)S(C)(=O)=O)cc1 -3.1%, COc1ccc(C)cc1S(=O)(=O)NC1CCCCC1 3.27%, Cc1ccc(CNC(=O)C2CCCN(S(C)(=O)=O)C2)cc1 (centres undefined) -3.54%, CC(C)(C)n1nnnc1C(c1ccc2ncccc2c1)N1CCSCC1 (centres undefined) -7%, N#CC1=C(N)Oc2n[nH]c(CSc3ccccc3)c2C12C(=O)Nc1ccccc12 (centres undefined) 13.8%, O=C(CCCn1c(=O)oc2ccccc21)Nc1cccnc1 -1.41%, O=C(CSc1nnc(-c2ccoc2)o1)N1CCOCC1 1.64%, Cc1ccccc1OCCC(=O)Nc1c(C)n(C)n(-c2ccccc2)c1=O 16.9%, CCCCn1c(SCc2ncc(-c3ccccc3)o2)nc2cc(S(N)(=O)=O)ccc21 13.9%, CN1CCN(c2nc3c(c(=O)[nH]c(=O)n3C)n2Cc2cccc3ccccc23)CC1 14.6%, Cc1ccc(S(=O)(=O)N2CCN(Cc3cccc(C)c3O)CC2)cc1 2.48%, C1=C(N2CCOCC2)/C(=C/c2nc3ccccc3[nH]2)CC1 12.8%, CN(C)c1cc(N)c2ccccc2n1 (tested in a mixture with another compound) 2.17%, COc1cc2[nH]c(=S)n(Cc3ccc(C)o3)c(=O)c2cc1OC -0.64%
